SKKanGAS inh = blocks kanamycin growth of S. pyogenes SKKanGAS strain | BacTiter-Glo, 6 h | inhibition, % at 7.5 µM | hit rate 1.3% among 300,000;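 active = mean replicate score, as percent of positive control median, at least 50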;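 note: strain carries kanamycin resistance gene driven by streptokinase promoter and grows in 40 µg/ml kanamycin; loss of luminescence reflects streptokinase promoter inhibition or plain growth inhibition; 0% = median of DMSO wells and 100% = positive control at its reference dose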
V-ATPase pH = regulators of yeast V-ATPase proton transport; response, % at 10 µM; AID 504577; hit rate 0.37% among 350,000; S. cerevisiae, pHLuorin cytosolic pH fluorescence; in the data active = response mostly above about 7.3%, no sharp cut-off; inactive = mostly below about 5.4%; note: actives read high
PfHsp90 yeast 2 = growth inhibition of yeast expressing Plasmodium Hsp90 | S. cerevisiae expressing PfHsp90, BacTiter-Glo ATP, 48 h; yeast lacking PDR1 and PDR3 efflux regulators | inhibition, % at 9.4 µM | hit rate 0.32% among 310,000 | AID 504621;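 active = every replicate shows inhibition above about 80%, whatever the replicate mean, limit read from the data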;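 note: 0% = DMSO neutral controls and 100% = 20 µM radicicol positive controls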
tim10-1 inh = growth inhibitors of tim10-1 mutant yeast | hit rate 2.2% among 330,000 | S. cerevisiae tim10-1 ts strain growth, BacTiter-Glo, 24 h | inhibition, % at 20 µM;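 active = inhibition of at least 40%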;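 note: mutant grown at 25 °C; 0% = DMSO wells with yeast and 100% = wells holding no yeast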
tim23-1 inh = inhibits growth of tim23-1 mutant yeast; S. cerevisiae tim23-1 growth, BacTiter-Glo luminescence, 24 h; inhibition, % at 20 µM; hit rate 1.3% among 330,000; AID 463212;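 active = growth inhibition of the mutant yeast at or above 50%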;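 note: temperature-sensitive mutant grown at 25 °C; plate controls were DMSO-treated mutant yeast for no effect and medium wells lacking yeast for full effect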
TIM10 inh = TIM10 yeast growth inhibition | S. cerevisiae TIM10 strain growth, BacTiter-Glo luminescence, 24 h | inhibition, % at 10 µM | hit rate 1.4% among 330,000;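 active = inhibition of 40% or more at the single tested concentration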;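 note: wild-type TIM10 isogenic control strain grown at permissive 25 °C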
tim23-1 conf = tim23-1 yeast growth inhibition, confirmed. shares compounds with tim23-1 inh. S. cerevisiae tim23-1 growth, BacTiter-Glo luminescence, 24 h. inhibition, % at 20 µM. hit rate 83% among 4,400. AID 463218;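 active = inhibition above about 39% in either of two replicate wells at 20 µM, limit read from the data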;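 note: temperature-sensitive tim23-1 mutant grown at 25 °C; 0% = DMSO wells with yeast and 100% = medium wells without yeast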
* marks the source's active call; other numbers are inactive results; . = not tested or not shown. This is a sample that favours compounds with a hit; in the whole collection about 4.6% have one here.

SMILES	SKKanGAS inh	V-ATPase pH	PfHsp90 yeast 2	tim10-1 inh	tim23-1 inh	TIM10 inh	tim23-1 conf
O=C(Nc1ccc2c(c1)nc1n2CCN(C2CCCCC2)C1)c1ccco1	.	0	-4	.	.	.	.
COc1ccccc1N1CCN(C(=O)CN2C(=O)c3cccc4cccc(c34)C2=O)CC1	-2	0	-19	30	29	20	.
CCOc1ccc(N(CC(=O)Nc2cc(Cl)ccc2C)S(C)(=O)=O)cc1	7	1	-1	-8	3	-2	.
CCOC(=O)C1CCN(C(=O)c2cc3cc4ccc(C)cc4nc3o2)CC1	-6	-53	6	16	58*	21	59*
Cc1ccc2cc(CN(c3ccccc3)S(=O)(=O)c3ccccc3)c(=O)[nH]c2c1	-8	2	-40	13	22	8	.
Cc1nc(NS(=O)(=O)c2ccccc2C)c2c3c(sc2n1)CCC3	21	.	.	32	53*	20	51*
CCOC(=O)c1c(CSc2cccs2)n(C)c2cc(Br)c(O)c(CN(C)C)c12	15	-4	13	-8	23	5	.
Cc1oc(-c2ccccc2Cl)nc1CS(=O)CC(=O)NCCc1ccccc1 (stereo not drawn)	13	1	22	-1	10	12	.
COc1ccc(CCNC(=S)Nc2ccc(C(C)C)cc2)cc1	-2	-1	-8	22	51*	36	34
FC(F)(F)c1ccc(/C=N/n2c(C3CCCCC3)n[nH]c2=S)cc1	25	-3	-16	37	64*	26	30
O=C(/C=C/c1ccco1)Nc1scc(-c2ccccc2)c1C(=O)O	14	3	49	-11	55*	9	46*
Cc1nnc(NC(=O)c2c(-c3ccccc3Cl)noc2C)s1	9	0	-19	-1	5	4	.
Cc1noc(C)c1CSc1nc2ccccc2c(=O)n1-c1ccccc1	10	-2	-37	32	52*	13	45*
CCNc1nc(N)c(C(=O)C23CC4CC(CC(C4)C2)C3)s1	12	-3	3	31	61*	28	54*
COc1ccc(/C=c2\sc3nc(-c4ccccc4OC)nn3c2=O)c(OC)c1	18	-2	-36	18	0	-20	.
Nc1ccc(Sc2cnn(-c3ccccc3)c(=O)c2Cl)cc1	4	0	-12	17	50*	19	29
CCc1c(C)sc(NC(=O)c2cc(C(C)C)on2)c1C#N	2	3	8	9	26	11	.
COc1ccc(NC(=O)CSc2n[nH]c(N)n2)c([N+](=O)[O-])c1	1	-1	-3	7	-5	7	.
COc1ccc(CNCc2cc3c(C(C)(C)C)nn(-c4ccccc4)c3[nH]c2=O)cc1	-6	-2	37	27	18	16	.
Cc1nc2ccc(NS(=O)(=O)c3ccc(Br)cc3)cc2s1	.	1	18	10	51*	17	34
N#C/C(=C\c1ccc(Cl)cc1)C(=O)Nc1cccnc1	4	3	27	20	65*	9	68*
O=C(c1cccc(Br)c1)N1CCN(S(=O)(=O)N2CCCCC2)CC1	-6	-4	3	-5	9	3	.
CCc1cc(C(=O)c2ccc(C)cc2)c(NC(=O)CCl)s1	-4	-3	-9	40	50*	28	49*
O=C(Nc1scc(-c2ccccc2)c1C(=O)O)c1ccccc1F	13	-3	28	18	58*	29	54*
Cc1ccc2c(c1)C(=O)C(=O)N2Cc1ccc(Br)cc1	.	-6	13	36	68*	39	1
SMILES	SKKanGAS inh	V-ATPase pH	PfHsp90 yeast 2	tim10-1 inh	tim23-1 inh	TIM10 inh	tim23-1 conf
CCCOc1ccc(Cc2nn3c(=O)/c(=C/c4ccco4)sc3nc2=O)cc1	-2	-13	-40	20	24	20	.
O=C(COC(=O)c1ccc(O)cc1O)c1ccc(Cl)cc1	17	0	-14	-14	63*	-24	43*
COc1cccc(CNn2c(-c3cccc(C)c3)nc3ccccc3c2=O)c1O	3	0	.	28	57*	20	45*
CCOC(=O)c1c(S(=O)(=O)NCC(=O)Nc2cccc(C)c2)c(C)n(C)c1C	-11	10	16	-5	9	2	.
COc1cc(/C=C/C(=O)OCC(=O)N2CCCCCC2)cc(OC)c1OC	.	1	.	.	.	.	.
CCc1cccc(CC)c1NC(=O)CSc1nc2ccc(N3C(=O)C4C5C=CC(C5)C4C3=O)cc2s1 (stereo not drawn)	-1	0	18	29	26	10	.
O=C1/C(=C/c2cccs2)COc2ccccc21	6	-4	-5	28	58*	33	58*
O=C1CCC(=O)N1Cc1c(Cl)cccc1Cl	12	-2	6	0	8	0	.
Oc1c(Cl)cc(Cl)cc1C=Nc1ccc(Br)cc1	9	-6	20	11	74*	29	72*
CCc1cc(C(=O)NNC(=S)Nc2cccc(C)c2)cs1	-4	2	14	36	2	23	.
N=C1/C(=C\c2coc3ccccc3c2=O)C(=O)N=C2SC(c3ccncc3)=NN12	21	-2	-63	22	54*	35	6
COc1ccc(CCNC(=O)c2ccc3nc(N4CCCCC4)sc3c2)cc1OC	3	1	12	23	19	13	.
O=C1CCCc2cc3c(cc21)CC1(C3)Cc2cc3c(cc2C1)C(=O)CCC3	17	2	-19	28	31	-6	.
CCC(C)Sc1cc(C)c(C#N)c2nc3ccccc3n12 (stereo not drawn)	43	3	-7	17	54*	32	37
Cc1cccc(OCCN2C(=O)C(=O)c3cc(C)ccc32)c1	7	-2	-8	11	51*	12	49*
COc1ccc(/C=N/NC(=O)c2cccs2)c2ccccc12	-11	-2	3	-5	56*	27	51*
CCN(CC1COc2ccccc2O1)S(=O)(=O)c1ccc(C)cc1 (stereo not drawn)	1	1	8	21	21	19	.
Fc1ccc(-c2n[nH]c(=S)n2Cc2ccccc2)cc1	-2	2	-16	16	56*	36	29
C=CCn1c(O)c(C(CC)=Nc2ccccc2NC(=O)CC)c(=O)[nH]c1=O	-3	-2	.	10	9	1	.
CCc1oc2ccccc2c1C(=O)c1cc(Br)c(O)c(Br)c1	50*	-8	-2	-16	56*	17	-20
COc1cc2c3c(c1)C(C)CC(C)(C)N3C(=O)C2=O (stereo not drawn)	1	2	9	32	51*	-2	63*
CCc1ccc2c(Cl)c(C(=O)N/N=C/c3c[nH]c4ccccc34)sc2c1	69*	11	4	9	52*	20	39*
COc1cccc(C(=O)c2c(-c3ccccc3)ncc3cc(OC)c(OC)cc23)c1	.	-1	-4	21	54*	-13	33
CCc1sc(C(=O)Nc2ccc3c(c2)OCO3)cc1C	.	0	-8	-17	55*	4	46*
O=C(Nc1nncs1)c1cc(S(=O)(=O)N2CCCCC2)ccc1Cl	1	2	4	9	0	1	.
